Data on eight compounds can be found in PubChem BioAssay (NCI).

What all share (experiment): NCI-60 one-dose screen, 48 h (100 = growth as untreated, 0 = no growth, -100 = all killed)
Holding throughout (conditions): 10 µM unless noted

In assay [1] the test system is NCI-H23 lung.
Assay [2] relates to NCI-H226 lung.
Assay [3] deals with NCI-H322M lung.
Assay [4] has as its system HOP-62 NSCLC.
For assay [5], the system named is NCI-H460 lung.
Assay [6] relates to NCI-H522 lung.
Assay [7] relates to A549/ATCC NSCLC.
The test system of assay [8] is 786-0 renal.
Assay [9] relates to COLO 205 colon.
In assay [10] the test system is DU-145 prostate.
Assay [11] deals with K-562 leukemia.
In assay [12] the test system is MALME-3M melanoma.
For assay [13], the system named is MDA-MB-231 breast.
In assay [14] the test system is RXF 393 renal.
Assay [15] has as its system SF-268 CNS.
Assay [16] deals with SF-295 CNS.
Assay [17] concerns SF-539 CNS.
The subject of assay [18] is UACC-257 melanoma.
Assay [19] has as its system M14 melanoma.

Compounds without any hit were thinned out: in the full panel of roughly 83,000, 20% have a hit.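 Results are percent growth after 48 hours of single-concentration exposure. 100 means growth as in untreated cells, lower positive values show inhibition; negative values down to -100 show cell death.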 A number with no mark means an inactive call. The source made the active and inactive calls. How the source made its calls: active means growth percent below 10; inactive means the rest.

As to `O=C1Nc2ccccc2/C1=C\c1nc(C2CCN(S(=O)(=O)c3ccc(F)cc3)CC2)n2ccccc12`, the growth is 42% in assay [1]; 41.2% in assay [2]; 55.5% in assay [3]; 47.8% in [4]; 65% in [5]; 16.5% in [6]. Moreover, the growth is 68.1% in [7]; -3.81% (active) in assay [8]; 79.1% in [9]; 57.1% in assay [10]; 56.9% in assay [11]; 3.9% (active) in [12]. Also, the growth in [13] is 32.8%; in assay [14] it was 16.6%; in assay [15] it was 14.2%; in [16], 46.5%; in [17], 27.4%; in assay [18], 72%. For the same compound, the growth in assay [19] was 61.5%.

In the case of `CS(=O)(=O)c1ccc(C(=O)N/N=C/c2ccccc2O)cc1`, the growth was 54.8% in assay [1]; 55.2% in [2]; 38.4% in assay [3]; 28.3% in [4]; 14.1% in assay [5]; 15.1% in assay [6]. In addition, the growth in assay [7] was 38.8%; in assay [8], 33%; in assay [9] it was 31.2%; in assay [10] it was 40.4%; in assay [11], 40.5%; in [12] it was 63.5%. For the same compound, the growth in assay [13] is 47.4%; in assay [14], 53%; in assay [15], 38.4%; in [16] it was 38%; in assay [17], 55.3%; in [18], 22.6%. The growth in [19] was 32.5%.

Consider `C=CCOC(=O)C1=C(C)NC2=C(C(=O)CC(C)(C)C2)C1c1ccc(OC)cc1` (configuration not stated), for which the growth was 104% in assay [1]; 98.4% in [2]; 95.7% in assay [3]; 90% in assay [4]; 106% in assay [5]; 82.8% in assay [6]. Moreover, the growth in [7] was 98.3%; in assay [8], 97.8%; in assay [9], 109%; in assay [10], 110%; in [11], 90.4%; in assay [12], 104%. In addition, the growth is 92.8% in assay [13]; 105% in assay [14]; 94.1% in assay [15]; 105% in assay [16]; 108% in assay [17]; 96.2% in assay [18]. In assay [19], the growth is 96.8%.

In the case of `COc1ccccc1-[n+]1cc(-c2ccc(-c3ccccc3)cc2)n2c1CCCCC2`, the growth was 2.82% (active) in [1]; 21.8% in assay [2]; 20% in assay [3]; 12.6% in [4]; 7.28% (active) in assay [5]; -12% (active) in [6]. Further, the growth in assay [7] was 10.3%; in assay [8], 18.5%; in [9], -7.92% (active); in [10] it was 20.7%; in assay [11], 10.5%; in assay [12], 0.879% (active). In addition, the growth in assay [13] was 19.1%; in assay [14], 15.2%; in assay [15], 21.2%; in [16], -1.81% (active); in assay [17], 18.2%; in [18], -22.9% (active). For the same compound, the growth in assay [19] was 11.1%.

For the compound `CCSc1cnnc2ccccc12`, the growth was 101% in [1]; 101% in [2]; 118% in assay [3]; 104% in assay [4]; 118% in assay [5]; 97.8% in assay [6]. In addition, the growth is 108% in assay [7]; 109% in assay [8]; 111% in assay [9]; 113% in assay [10]; 85.7% in [11]; 124% in [12]. Besides, the growth was 103% in [13]; 123% in assay [14]; 102% in [15]; 117% in [16]; 106% in [17]; 113% in assay [18]. Besides, in [19], the growth is 105%.

In the case of `COc1ccc(N=C2CSc3nnc(-c4cc(F)c(Cl)cc4Cl)n3N2)cc1`, the growth in assay [1] is -22.1% (active); in assay [2] it was 27.9%; in assay [3], 6.08% (active); in assay [4], -33.7% (active); in assay [5] it was -63.2% (active); in assay [6] it was -27.7% (active). Besides, the growth in [7] is -21.1% (active); in assay [8], -44.5% (active); in [9], -21.1% (active); in assay [10] it was -48.9% (active); in assay [11], -58.4% (active); in [12], -45.1% (active). Further, the growth is -4.51% (active) in assay [13]; -52.7% (active) in [14]; 7.12% (active) in [15]; -16.2% (active) in assay [16]; -67.3% (active) in [17]; 38.5% in assay [18]. Also, the growth in assay [19] is -44.7% (active).

As to `CCn1c(Cc2ccccc2Nc2c(Cl)cccc2Cl)nnc1SCC(=O)Nc1ccccc1C(F)(F)F`, the growth in assay [1] was 89.7%; in assay [2] it was 82.3%; in assay [3], 79.4%; in assay [4] it was 98.1%; in assay [5], 95.8%; in assay [6], 55.5%. The growth in [7] is 76.8%; in assay [8], 92%; in assay [9], 99.1%; in assay [10], 103%; in [11], 72.5%; in assay [12] it was 100%. The growth was 84.8% in assay [13]; 94.6% in [14]; 100% in [15]; 90.6% in assay [16]; 106% in assay [17]; 101% in [18]. Moreover, in [19], the growth is 92.2%.

Consider `COc1cccc(NC(=O)OC(C)C)c1`, for which the growth is 98.7% in assay [1]; 107% in assay [2]; 99% in assay [3]; 103% in assay [4]; 105% in assay [5]; 90.9% in assay [6]. Moreover, the growth was 94.7% in assay [7]; 104% in [8]; 103% in [9]; 103% in assay [10]; 88.1% in [11]; 94.5% in assay [12]. Also, the growth is 116% in assay [13]; 109% in assay [14]; 108% in assay [15]; 108% in [16]; 106% in assay [17]; 108% in [18]. Also, the growth in assay [19] was 112%.
